# Source: PubChem BioAssay
# The source made the active and inactive calls. Unless noted, how the calls were made is not given here.
# Tests used:
# [1] = test system: Wnt5a (protein binding on small-molecule microarray); assay: small molecules binding Wnt5a protein – biophysical, small-molecule microarray, 635/667 nm fluorescence, primary screen (AID 1142); conditions: 635 nm fluorescence, higher = more signal;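 further: fluorescence read at 667 nm with signal to noise per printed feature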
# [2] = ATP-based viability of Huh7 replicon cells – cell-based, CellTiter-Glo luminescence, basal, 48 h, cytotoxicity control for HCV replication inhibitor project, primary screen (AID 1143); conditions: higher = more signal, called active from +8 up or from −8 down;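 further: Huh7 hepatoma cells carrying a hepatitis C replication reporter with no stimulus; test concentration not given here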
# [3] = Pseudomonas biofilm growth suppression – PAO1 strain, BacTiter-Glo luminescence, LB-PBS, primary screen (AID 1144); conditions: P. aeruginosa PAO1 biofilm, 12 h, higher = more signal
# [4] = basal CRE-LacZ reporter activity in PC12 – cell-based, unstimulated, primary screen (AID 1145); conditions: no forskolin, luminescence, 4.5 h, higher = more signal, called active from +8 up or from −8 down
# [5] = forskolin-driven CRE-LacZ activity in PC12 – cell-based, CRE-LacZ reporter, forskolin-stimulated, primary screen (AID 1146); conditions: luminescence, 4.5 h, higher = more signal, called active from +8 up or from −8 down;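 further: PC12 cells with 6xCRE LacZ reporter stimulated by forskolin 10 µM; beta-galactosidase reporter signal reflecting CREB driven transcription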
# [6] = target: Streptavidin (Streptomyces avidinii) (UniProt P22629); assay: compounds binding control protein streptavidin – biophysical, small-molecule microarray, 635/667 nm fluorescence, artefact control for SMM compound annotation, primary screen (AID 1147); conditions: higher = more signal;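 further: signal reflects streptavidin binding to arrayed compounds as a control protein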
# Streptavidin (Streptomyces avidinii), sequence (P22629 whole entry, looked up): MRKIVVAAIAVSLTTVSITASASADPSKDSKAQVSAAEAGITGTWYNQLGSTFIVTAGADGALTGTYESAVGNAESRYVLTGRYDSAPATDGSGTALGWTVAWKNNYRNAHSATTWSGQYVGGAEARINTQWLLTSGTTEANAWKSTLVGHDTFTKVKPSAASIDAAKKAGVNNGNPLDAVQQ
# [7] = probe aInhba binding on compound microarray – biochemical, small-molecule microarray, 635/667 nm fluorescence, primary screen (AID 1148); conditions: higher = more signal;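 further: score merges 667nm spot fluorescence with signal-to-noise for antibody binding to printed compounds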
# Torsin-1A (Homo sapiens) [8] = target: Torsin-1A (Homo sapiens) (UniProt O14656); assay: TOR1A wild-type binding on microarray – cell lysate, small-molecule microarray, lysate, 635/667 nm, primary screen (AID 1149); conditions: COS7 hTOR1A-WT lysate, 635 nm fluorescence, higher = more signal
# Torsin-1A (Homo sapiens), sequence (O14656 whole entry, looked up): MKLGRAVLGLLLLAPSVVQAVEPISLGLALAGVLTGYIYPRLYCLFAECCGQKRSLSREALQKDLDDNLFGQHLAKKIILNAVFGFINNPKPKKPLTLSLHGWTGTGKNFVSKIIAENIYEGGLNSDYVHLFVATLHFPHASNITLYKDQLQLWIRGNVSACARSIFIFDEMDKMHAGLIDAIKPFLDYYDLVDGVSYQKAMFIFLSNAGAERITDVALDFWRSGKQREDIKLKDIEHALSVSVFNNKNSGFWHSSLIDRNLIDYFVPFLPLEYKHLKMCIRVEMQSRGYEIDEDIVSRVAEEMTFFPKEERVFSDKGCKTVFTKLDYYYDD
# Torsin-1A (Homo sapiens) [9] = target: Torsin-1A (Homo sapiens) (UniProt O14656); assay: torsin A mutant lysate binding on microarrays – cell lysate, small-molecule microarray, COS7 lysate, 635/667 nm fluorescence, primary screen (AID 1150); conditions: COS7 hTOR1A mutant lysate, 635 nm fluorescence, higher = more signal;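 further: score pools 667 nm emission and signal to noise measuring lysate protein binding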
# [10] = test system: Sonic hedgehog protein (Shh); assay: Sonic hedgehog microarray binding compounds – biochemical, small-molecule microarray, 635/667 nm fluorescence, primary screen (AID 1151); conditions: 635 nm fluorescence, higher = more signal;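 further: Shh protein binding to compounds spotted on small-molecule microarray slides; score combines spot fluorescence intensity with signal-to-noise across triplicate slides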
# [11] = optical density shifts of acrAB sulA E. coli – strain DRC41, OD650, 48 h, E. coli filamentation inducer project, primary screen (AID 1152); conditions: higher = more signal, called active from +8 up or from −8 down;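 further: E. coli MC1000 strain DRC41 lacking acrAB efflux pump and sulA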
# [12] = probe aLefty1 binding on compound microarray – biochemical, small-molecule microarray, 635/667 nm fluorescence, primary screen (AID 1153); conditions: higher = more signal;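 further: score merges spot fluorescence with signal-to-noise ratio from the scanned slide images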
# [13] = plasmodial surface anion channel blockers, osmotic lysis – cell-based, P. falciparum Indochina, OD700, 1 h, primary screen (AID 1154); conditions: P. falciparum Indochina infected RBC osmotic lysis, higher = more signal, called active from +8 up or from −8 down
# [14] = plasmodial surface anion channel blockers, osmotic lysis – cell-based, P. falciparum Indochina, OD700, 2 h, primary screen (AID 1155);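 further: lysis reports solute entry through the parasite surface anion channel PSAC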; conditions: P. falciparum Indochina infected erythrocytes, higher = more signal, called active from +8 up or from −8 down
# [15] = changes in parasitized red cell lysis, either direction – P. falciparum Indochina, OD700, 3 h, PSAC antagonist project, primary screen (AID 1156); conditions: P. falciparum-infected erythrocytes, osmotic lysis, higher = more signal, called active from +8 up or from −8 down
# [16] = plasmodial surface anion channel blockers, osmotic lysis – cell-based, P. falciparum Indochina, OD700, 18 h, primary screen (AID 1157); conditions: P. falciparum Indochina infected erythrocytes, osmotic lysis OD700, 18 h; higher = more signal, called active from +8 up or from −8 down
# [17] = S6 kinase pathway phospho-S6 level changes – cell-based, A549, cytoblot, luminescence, serum-stimulated, primary screen (AID 1158); conditions: 5 h, higher = more signal;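 further: serum-stimulated A549 lung adenocarcinoma cells; signal is phosphorylated S6 detected by cytoblot immunostaining with HRP secondary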
# [18] = target: NADPH oxidase 2 (Homo sapiens) (UniProt P04839); assay: compounds shifting NOX2 Amplex Red fluorescence – cell-based, HEK293-NOX2, PMA-stimulated, NOX inhibitor project, primary screen (AID 1159); conditions: 45 min, higher = more signal, called active from +8 up or from −8 down; further: test concentration not given here
# NADPH oxidase 2 (Homo sapiens), sequence (P04839 whole entry, looked up): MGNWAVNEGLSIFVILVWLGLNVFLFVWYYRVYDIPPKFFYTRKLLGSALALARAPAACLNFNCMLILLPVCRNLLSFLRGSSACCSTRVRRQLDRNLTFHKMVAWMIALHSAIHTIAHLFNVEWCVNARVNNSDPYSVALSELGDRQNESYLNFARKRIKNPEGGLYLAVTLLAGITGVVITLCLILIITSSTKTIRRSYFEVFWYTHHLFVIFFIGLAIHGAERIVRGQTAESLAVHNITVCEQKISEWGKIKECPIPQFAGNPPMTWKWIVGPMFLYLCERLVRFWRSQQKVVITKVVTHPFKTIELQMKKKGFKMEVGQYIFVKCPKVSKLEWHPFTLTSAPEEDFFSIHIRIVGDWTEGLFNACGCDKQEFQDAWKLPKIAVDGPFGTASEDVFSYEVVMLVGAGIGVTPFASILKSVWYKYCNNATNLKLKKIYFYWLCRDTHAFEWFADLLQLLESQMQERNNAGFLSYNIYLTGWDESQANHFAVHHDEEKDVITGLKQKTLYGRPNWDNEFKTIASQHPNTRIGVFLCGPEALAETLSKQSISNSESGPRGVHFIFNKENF
# [19] = target: NADPH oxidase 4 (Homo sapiens) (UniProt Q9NPH5); assay: compounds shifting NOX4 Amplex Red fluorescence – cell-based, HEK293-NOX4, tetracycline-induced, NOX inhibitor project, primary screen (AID 1160); conditions: HEK293-NOX4, Amplex Red H2O2 fluorescence, 45 min; higher = more signal, called active from +8 up or from −8 down
# NADPH oxidase 4 (Homo sapiens), sequence (Q9NPH5 whole entry, looked up): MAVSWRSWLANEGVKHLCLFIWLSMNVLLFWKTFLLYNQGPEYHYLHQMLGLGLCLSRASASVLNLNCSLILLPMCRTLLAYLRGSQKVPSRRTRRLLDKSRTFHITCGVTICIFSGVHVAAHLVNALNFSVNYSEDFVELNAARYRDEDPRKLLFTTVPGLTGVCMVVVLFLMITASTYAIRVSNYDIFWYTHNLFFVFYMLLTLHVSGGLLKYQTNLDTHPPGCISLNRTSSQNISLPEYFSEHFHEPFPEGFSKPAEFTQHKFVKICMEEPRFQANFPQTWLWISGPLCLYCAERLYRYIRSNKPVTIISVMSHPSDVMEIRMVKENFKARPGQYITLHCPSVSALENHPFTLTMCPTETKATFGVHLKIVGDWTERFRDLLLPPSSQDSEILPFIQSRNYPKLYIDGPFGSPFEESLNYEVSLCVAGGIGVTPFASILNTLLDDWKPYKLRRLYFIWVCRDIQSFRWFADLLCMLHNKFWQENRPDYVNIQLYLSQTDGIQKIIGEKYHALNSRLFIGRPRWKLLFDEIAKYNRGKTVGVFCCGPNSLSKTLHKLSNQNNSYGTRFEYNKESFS
# [20] = target: NADPH oxidase 5 (Homo sapiens) (UniProt Q96PH1); assay: compounds shifting NOX5 Amplex Red fluorescence – cell-based, HEK293-NOX5, NOX inhibitor project, primary screen (AID 1161); conditions: HEK293-NOX5, ionomycin, 45 min, higher = more signal
# NADPH oxidase 5 (Homo sapiens), sequence (Q96PH1 whole entry, looked up): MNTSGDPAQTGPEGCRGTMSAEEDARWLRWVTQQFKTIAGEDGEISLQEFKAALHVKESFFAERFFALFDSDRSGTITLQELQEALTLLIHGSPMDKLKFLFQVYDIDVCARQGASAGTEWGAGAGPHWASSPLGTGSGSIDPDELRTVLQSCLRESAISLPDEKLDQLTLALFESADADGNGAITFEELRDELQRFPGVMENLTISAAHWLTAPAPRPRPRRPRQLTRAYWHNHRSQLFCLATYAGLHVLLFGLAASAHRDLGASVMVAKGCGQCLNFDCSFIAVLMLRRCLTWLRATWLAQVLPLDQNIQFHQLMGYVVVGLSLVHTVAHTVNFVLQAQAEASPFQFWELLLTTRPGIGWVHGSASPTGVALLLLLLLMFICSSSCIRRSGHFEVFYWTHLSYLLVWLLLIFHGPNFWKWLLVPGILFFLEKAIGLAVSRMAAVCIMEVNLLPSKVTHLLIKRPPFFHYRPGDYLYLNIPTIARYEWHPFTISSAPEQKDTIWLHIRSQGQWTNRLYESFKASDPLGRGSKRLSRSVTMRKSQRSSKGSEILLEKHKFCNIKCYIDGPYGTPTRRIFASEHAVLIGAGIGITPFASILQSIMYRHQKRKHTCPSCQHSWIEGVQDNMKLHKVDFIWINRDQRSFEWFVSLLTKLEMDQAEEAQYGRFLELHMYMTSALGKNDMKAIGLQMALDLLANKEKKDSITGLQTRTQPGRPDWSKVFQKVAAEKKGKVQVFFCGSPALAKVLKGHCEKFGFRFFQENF
SMILES,composite z-score [1],z-score [2],z-score [3],z-score [4],z-score [5],composite z-score [6],composite z-score [7],composite z-score (Torsin-1A (Homo sapiens) [8]),composite z-score (Torsin-1A (Homo sapiens) [9]),composite z-score [10],z-score [11],composite z-score [12],z-score [13],z-score [14],z-score [15],z-score [16],z-score [17],z-score [18],z-score [19],z-score [20]
Cc1cc(C)c(-c2cc([C@H](C)ON=C3[C@H]4CCn5c(=O)n(-c6ccccc6)c(=O)n5[C@H]4[C@H](O)[C@@H]4O[C@H]34)on2)c(C)c1,0.266,-1.72 (inactive),1.96 (inactive),0.229 (inactive),1.43 (inactive),0.548,-0.0066,0.595,0.754,0.767,-0.0555 (inactive),0.218,1.43 (inactive),0.322 (inactive),0.347 (inactive),0.391 (inactive),-0.914,0.0599 (inactive),0.68 (inactive),-0.114
CC(C)N1CC=CC23O[C@@H]4C=CCCOC(=O)C4[C@H]2C(=O)N(CCCCCCO)[C@@H]3C1=O (stereo not given in full),-0.952,0.471 (inactive),-0.454 (inactive),-0.488 (inactive),-0.905 (inactive),-0.717,-0.003,-1.12,-1.57,0.011,0.383 (inactive),-0.007,0.156 (inactive),0.405 (inactive),0.799 (inactive),0.647 (inactive),0.342,0.584 (inactive),-0.185 (inactive),1.52
O=C(CS)NCCCCCNC(=O)[C@@H]1C[C@@H]2C(=O)N[C@@H](Cc3ccccc3)C(=O)N2[C@@H]1c1ccc(O)cc1,0.835,-0.0984 (inactive),-0.616 (inactive),0.692 (inactive),-0.981 (inactive),-0.859,-0.128,0.489,0.845,0.981,0.942 (inactive),0.0839,10.1 (active),1.07 (inactive),-0.676 (inactive),0.325 (inactive),-0.205,0.727 (inactive),-0.142 (inactive),0.0233
CC(CCC(=O)OC[C@H]1O[C@H](C#Cc2ccccc2)C=C[C@@H]1Oc1ccc(C)cc1)=NOC[C@@H](O)[C@H]1O[C@@H]2OC(C)(C)O[C@@H]2[C@H]1O,-0.598,-0.416 (inactive),-0.025 (inactive),0.099 (inactive),0.0046 (inactive),-0.564,-0.178,-0.526,-0.617,-0.108,0.715 (inactive),-0.193,14.2 (active),1.9 (inactive),0.0766 (inactive),1.05 (inactive),0.078,-1.55 (inactive),-0.00198 (inactive),-1.2
CCOC(=O)CCN1C(=O)[C@H]2[C@H]3[C@H](O)[C@H](O)CC(=NNC(=O)OCc4ccc(OC)cc4)[C@@H]3CC[C@H]2C1=O,-0.109,-0.284 (inactive),0.5 (inactive),0.957 (inactive),-0.254 (inactive),0.922,-0.195,-0.0239,0.0335,0.741,0.0393 (inactive),0.0288,6.59 (inactive),1.07 (inactive),-0.495 (inactive),0.353 (inactive),-0.587,-3.2 (inactive),-0.169 (inactive),-0.974
CCN(CC)c1ccc(N2CC=CC34O[C@@H]5/C=C\CCC(C)OC(=O)C5[C@H]3C(=O)N(CCCO)[C@@H]4C2=O)cc1 (stereo not given in full),0.0023,-0.682 (inactive),3.06 (inactive),0.0564 (inactive),-0.102 (inactive),-0.946,-0.211,1.23,2.02,-0.403,-0.074 (inactive),-0.191,1.43 (inactive),-0.223 (inactive),-0.0086 (inactive),-0.18 (inactive),-0.473,0.056 (inactive),-1.51 (inactive),0.975
COc1ccc(O[C@H]2C=C[C@@H](c3ccccc3)O[C@@H]2CON=C[C@@H](C)[C@H](OCc2ccccc2)C(C)C)cc1,-0.426,-0.149 (inactive),0.531 (inactive),-0.971 (inactive),0.367 (inactive),-0.567,-0.21,-1.53,-0.91,-0.071,0.302 (inactive),-0.246,2.08 (inactive),0.98 (inactive),0.422 (inactive),0.319 (inactive),0.831,-0.734 (inactive),0.877 (inactive),-0.165
CO[C@H]1COC(=O)[C@H](C)COC(=O)CC=C[C@@H](C)[C@H](OC)COC(=O)CC=C[C@@H]1C,0.185,-0.0182 (inactive),-0.272 (inactive),-0.474 (inactive),0.592 (inactive),-0.436,-0.128,1.03,0.666,1.55,0.738 (inactive),-0.196,-0.654 (inactive),-0.285 (inactive),-0.654 (inactive),-0.188 (inactive),0.648,-0.347 (inactive),0.0281 (inactive),0.625
Cc1ccc(F)cc1S(=O)(=O)N[C@@H]1CCN(Cc2ccc(CC(C)C)cc2)C1,-0.524,-4.94 (inactive),-0.158 (inactive),-0.683 (inactive),0.673 (inactive),-0.758,-0.231,0.492,-0.859,0.15,-19.2 (active),-0.146,2.71 (inactive),0.63 (inactive),0.233 (inactive),0.916 (inactive),-0.647,-0.0569 (inactive),-1.44 (inactive),-4.02
